Spn MK inh = inhibitors of Streptococcus pneumoniae mevalonate kinase | inhibition, % at 10 µM | purified MK, PK/LDH-coupled NADH absorbance 340 nm | 65,000 tested, 0.48% active;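 active = ranked among the strongest by inhibition in the single 10 µM screen, a fixed top-ranked set picked for dose follow-up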
NADH enzymes = inhibition of NAD/NADH coupling enzymes, library profiling | 65,000 tested, 0.02% active | coupled PK/LDH NADH assays, four targets | IC50, µM (titrated, usually from 10 µM);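 active = single-dose screening hits from any of four coupled enzyme assays that gave an IC50 when retested across doses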;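 also: the DPM-DC format reads NADH fluorescence rather than 340 nm absorbance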
Spn DPM-DC inh = blocks S. pneumoniae diphosphomevalonate decarboxylase; purified DPM-DC, PK/LDH coupled NADH fluorescence; calls only at 10 µM; AID 556; 65,000 tested, 0.49% active;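 active = the 320 compounds with the highest percent inhibition in the single-dose primary screen, excluding strongly autofluorescent ones, cut at about 32% in these data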;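 also: kinetic rate of NADH fluorescence loss reporting ADP formed by the decarboxylase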
Autofluor 339 = intrinsic fluorescence of library compounds, ex339/em460 – biochemical, MLSMR library, data from DPM-DC assay, artefact control, profiling panel. 65,000 tested, 5.5% active. compound autofluorescence, ex339/em460 nm, NADH buffer; active compounds read high; 1 = no-compound wells, NADH background. fluorescence fold increase at 10 µM. AID 709;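 active = at 10 µM, mean starting fluorescence two-fold or more over control wells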;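 also: signal is the first read of a kinetic run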
Abs 340nm = compound absorbs light at 340 nm; compound absorbance at 340 nm, fold over control; 65,000 tested, under 10 active; fold change at 10 µM;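 active = at 10 µM dose, initial 340 nm absorbance at least 2 fold that of control wells; inactive = change under 2 fold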;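 also: initial absorbance extrapolated from kinetic A340 decline of NADH oxidation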
PMK inhibit = inhibitors of Streptococcus pneumoniae phosphomevalonate kinase. purified PMK, PK/LDH-coupled NADH absorbance 340 nm. inhibition, % at 10 µM. 65,000 tested, 0.49% active. AID 539;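 active = top-ranked compounds by inhibition in the single 10 µM screen, taking a fixed number of the strongest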
Numbers stand for hits; – = inactive; · = no result given; + = active, no number. A selection: hits, their analogues and other compounds. The true share with any hit is near 6.3%.

SMILES	Spn MK inh	NADH enzymes	Spn DPM-DC inh	Autofluor 339	Abs 340nm	PMK inhibit
O=C(Nc1ccc2oc(-c3ccc(F)cc3)nc2c1)c1ccccc1F	–	–	–	2.98	–	–
COc1ccccc1Oc1c(C)oc2c(CN3CCN(CCO)CC3)c(O)ccc2c1=O	–	–	·	4	–	–
O=C(O)c1cccc(N2CCCC2)c1	–	–	·	5	–	–
COc1ccccc1C(=O)N1CCN(c2nc3cc(C)c(C)cc3cc2C#N)CC1	–	–	–	2.8	–	–
CCc1ccc(C2C3=C(CC(C)(C)CC3=O)Nc3c2c(=O)[nH]c2nc(C)nn32)cc1 (configuration not stated)	–	–	·	3.4	–	–
O=C1NCCCC1C(=O)Nc1ccccn1 (configuration not stated)	–	–	–	–	–	–
COC(=O)c1ccc2c(c1)S(=O)(=O)NC(=NCc1ccco1)S2	–	–	–	–	–	–
COc1ccc(Cn2nnc3c(=O)[nH]c(C(=O)NCCc4ccc(F)cc4)nc32)cc1OC	–	–	–	–	–	–
CCN(CC)C(=O)C1=C(C)Nc2nnnn2C1c1cccnc1 (configuration not stated)	–	–	–	–	–	–
CSc1nc(NCc2ccco2)c2c3c(sc2n1)CN(C)CC3	–	–	–	–	–	–
COc1ccc(CCN2CC(O)=C(c3nc4ccccc4c(=O)[nH]3)C2=N)cc1OC	–	–	·	2.33	–	–
COC(=O)c1ccc(Oc2c(C)oc3c(CN4CCN(C)CC4)c(O)ccc3c2=O)cc1	–	–	·	3.8	–	–
COc1cccc(C2c3c(oc4ccc(Cl)cc4c3=O)C(=O)N2c2cc(C)on2)c1OC (configuration not stated)	–	–	–	–	–	–
CCOC(=O)N1CCC(NC(=O)CCc2nc(-c3ccc(C)cc3)no2)CC1	–	–	–	–	–	–
COc1ccc(N2CCN(C(=O)c3cn(C)c(=O)c4c3c3ccccc3n4C)CC2)cc1	–	–	–	–	–	–
C#CC(CC)(CC)NC(=O)c1c(C)noc1C	–	–	–	–	–	–
C=CCn1c(N)c(C(=O)OCCC)c2nc3ccccc3nc21	–	–	·	3.6	–	–
O=C(NCc1ccco1)c1cc2nc(-c3ccc4c(c3)OCO4)cc(C(F)(F)F)n2n1	–	–	·	3.7	–	–
O=c1cc(NCCO)c2ccccc2o1	–	–	–	–	–	–
CCN(CC)c1nc2ccccc2nc1C(C#N)C(=O)NCCCOC (configuration not stated)	–	–	–	2.42	–	–
Cc1cccc(S(=O)(=O)c2c(N)n(Cc3ccco3)c3nc4ccccc4nc23)c1	–	–	·	3.85	–	–
CCOC(=O)c1cc2c(=O)n3cccc(C)c3nc2n(Cc2ccco2)c1=NC(=O)c1cccnc1	–	–	–	2.17	–	–
CCn1c2ccccc2c2nnc(SCC(=O)Nc3cc(C)on3)nc21	–	–	–	–	–	–
O=C(N1CCOCC1)C(F)(F)C(F)(F)C(F)(F)C(F)(F)C(=O)N1CCOCC1	–	–	–	–	–	–
CN1CCc2c(sc3nc(SCC(=O)N4CCOCC4)nc(N)c23)C1	–	–	·	2.2	–	–
SMILES	Spn MK inh	NADH enzymes	Spn DPM-DC inh	Autofluor 339	Abs 340nm	PMK inhibit
O=C1NC(=O)C(CC(=O)N(c2ccccc2)C2(C(=O)NC3CCCC3)CCCCC2)N1 (configuration not stated)	–	–	+	–	–	–
Cc1csc(NC(=O)c2cc3c(s2)-c2ccccc2OC3)n1	–	–	·	2.45	–	–
COc1ccc(CC(NC(C)=O)C(=O)NC2CCN(c3nc(C)cc(C)c3C#N)CC2)c(OC)c1 (configuration not stated)	–	–	–	2	–	–
Cc1cc(N)c(-n2cc3c(=O)n(C)c(=O)n(C)c3c2)cc1C	–	–	–	2.68	–	–
Cc1cc(NCCOCCO)n2ncc(-c3ccc(Cl)cc3)c2n1	–	–	–	2.6	–	–
c1ccc(-c2nc3cc(Cc4ccc5oc(-c6ccccn6)nc5c4)ccc3o2)nc1	–	–	–	–	–	–
COC(=O)C1CCN(S(=O)(=O)Cc2ccccc2)CC1	–	–	–	–	–	–
CCC(CC)NC(=O)c1n[nH]c(=O)c2ccccc12	–	–	–	–	–	–
COc1ccc(Oc2coc3c(CN(C)C)c(O)ccc3c2=O)cc1	–	–	·	2.26	–	–
O=C(Nc1ccc(-c2nc3ccccc3o2)cc1)c1ccc2c(c1)OCO2	–	–	·	3.62	–	–
CCn1cc(-c2cc(C(F)(F)F)n3nc(C(=O)O)cc3n2)c(C)n1	–	–	–	–	–	–
CCN(CC)c1ccc(C2C(C(=O)OCCOC)=C(C)NC3=C2C(=O)CCC3)cc1 (configuration not stated)	–	–	–	–	–	–
CC(=O)Nc1ccc(S(=O)(=O)N2CCN(c3cc(C)nc4ccccc34)CC2)cc1	–	–	–	–	–	–
Cc1ccc(-c2nnc3sc(-c4ccncc4)nn23)cc1	–	–	–	–	–	–
Cc1ccc(CNC(=O)CCS(=O)(=O)c2cc(Br)cc3c2N(C(=O)C2CC2)CC3)o1	–	–	–	–	–	–
COc1cc(OC)c(-c2nn3c(-c4ccco4)nnc3s2)cc1OC	–	–	·	3.4	–	–
CC1(C)Cc2c(sc3nc(SCC(=O)O)[nH]c(=O)c23)CO1	–	–	–	–	–	–
CCOC(=O)C1CCN(Cc2ccc(F)c(Br)c2)CC1	51.0	–	–	–	–	–
CS(=O)(=O)N1CCN(C(=O)c2cc(-c3cccs3)nc3ccccc23)CC1	–	–	·	3.9	–	–
C1=C(c2ccc(-c3ccccc3)cc2)Nc2ncnn2C1c1ccco1 (configuration not stated)	–	–	·	3.9	–	–
CCOC(=O)CSc1nc(-c2ccc(OC)cc2)ns1	–	–	–	–	–	–
CCSc1n[nH]c(=O)[nH]c1=O	–	–	–	–	–	–
COc1ccc2c(C(F)(F)F)cc(=O)oc2c1C	–	–	·	2.9	–	–
Cc1oc2c(CN3CCCC3)c(O)ccc2c(=O)c1Oc1ccccc1Br	–	–	·	3.9	–	–
COc1ccc(-c2nsc3c(N4CCN(C(=O)c5ccco5)CC4)ncnc23)cc1	–	–	+	2.8	–	–
S=c1[nH]nc(-c2ccccc2)n1C1C=CCCC1 (configuration not stated)	–	–	+	–	–	–
COc1ccccc1-c1cc(C(=O)Nc2c(F)cc(F)cc2Br)no1	–	–	–	–	–	–
COc1ccc(NC2CC(=O)NC2=O)cc1 (configuration not stated)	–	–	–	–	–	26
COc1ccc(-c2nnn(CC(=O)c3ccccc3)n2)cc1OC	–	–	–	–	–	–
